“And” between values parts separate entries of the source, which are not always exact repeats. Equal values may be shown once.
target: T1, MAP/microtubule affinity-regulating kinase 4 (Homo sapiens) (UniProt Q96L34); conditions: at 1 µM
T1 sequence (whole entry): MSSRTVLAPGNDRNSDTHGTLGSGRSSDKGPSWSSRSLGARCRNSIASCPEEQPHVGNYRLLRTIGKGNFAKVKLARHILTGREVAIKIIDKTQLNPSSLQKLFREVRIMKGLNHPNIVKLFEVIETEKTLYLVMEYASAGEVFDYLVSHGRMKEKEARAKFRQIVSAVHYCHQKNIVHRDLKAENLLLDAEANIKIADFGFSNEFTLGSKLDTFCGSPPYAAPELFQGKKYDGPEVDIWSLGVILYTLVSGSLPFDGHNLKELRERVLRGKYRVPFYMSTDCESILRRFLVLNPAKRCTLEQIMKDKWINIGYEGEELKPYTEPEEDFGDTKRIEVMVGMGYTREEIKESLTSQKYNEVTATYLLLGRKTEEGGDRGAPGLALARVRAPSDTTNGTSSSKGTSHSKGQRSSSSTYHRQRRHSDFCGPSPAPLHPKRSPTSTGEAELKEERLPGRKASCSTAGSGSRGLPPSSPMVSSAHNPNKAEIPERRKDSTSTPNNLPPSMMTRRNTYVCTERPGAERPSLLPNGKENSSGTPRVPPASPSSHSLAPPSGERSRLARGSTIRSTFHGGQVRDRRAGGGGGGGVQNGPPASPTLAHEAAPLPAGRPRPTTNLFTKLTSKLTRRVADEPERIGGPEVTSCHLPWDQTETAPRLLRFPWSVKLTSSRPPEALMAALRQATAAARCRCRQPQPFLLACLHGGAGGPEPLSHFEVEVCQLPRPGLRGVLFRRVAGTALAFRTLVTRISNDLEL
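Note: reported value is a mean MARK4 inhibition at 1 µM, taken from the GSK PKIS screening set.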

Row | Compound | inhibition
1 | Cc1c2ccc(N(C)c3ccnc(Nc4cccc(S(N)(=O)=O)c4)n3)cc2nn1C | 5.35%
2 | Cc1ccc(-c2cc3c(NC(=O)C4CC4)ncnc3o2)cc1 | 3.33%
3 | CN(C)CCNC(=O)Nc1ccc(N(C)c2ccnc(Nc3ccc(CS(C)(=O)=O)cc3)n2)cc1 | 8.9%
4 | CCS(=O)(=O)c1ccc(OC)c(Nc2ncc(-c3cccc(F)c3)o2)c1 | 2.65%
5 | CC(C)c1ccc(-c2cc(-c3c[nH]nc3-c3ccccn3)ccn2)cc1 | 0.5%
6 | c1ccc(-c2n[nH]cc2-c2ccnc(-c3ccc(OCCn4ccnc4)cc3)c2)nc1 | 3.83%
7 | COc1ccc(Nc2ncc(-c3ccccc3)o2)cc1OC | 19.4%
8 | Cc1cc(O)cc(C)c1/C=C/c1cncc(C(N)=O)c1 | 1.6%
9 | CC1=C(C(=O)Nc2ccc3[nH]nc(C)c3c2)C(c2ccc(C(F)(F)F)cc2)CC(=O)N1 (stereo unspecified) | 3.18%
10 | NS(=O)(=O)c1cccc(N/C=C2\C(=O)Nc3ccccc32)c1 | 15.5%
11 | Fc1ccc(Nc2nccc(-c3c(-c4ccc(C(F)(F)F)cc4)nn4ncccc34)n2)cc1F | 2.56%
12 | COc1cc2c(cc1Nc1nc(Nc3cccc(F)c3C(N)=O)c3cc[nH]c3n1)N(C(=O)CN1CCN(C(C)C)CC1)CC2 | 2.06%
13 | O=C(O[C@H]1CN[C@H](C#Cc2cc3ncnc(Nc4ccc5c(ccn5Cc5cc(F)ccc5F)c4)c3s2)C1)N1CCOCC1 | 0.75%
14 | CCN1CCC(C(=O)Nc2n[nH]c3nnc(-c4cccc(F)c4F)cc23)CC1 | 2.52%
15 | N#Cc1cccc(Nc2ncc(-c3ccccc3)o2)c1 | 1.81%
16 | CS(=O)(=O)CCNCc1ccoc1-c1ccc2ncnc(Nc3ccc(OCc4ccccc4)cc3)c2c1 | -0.4%

Row | Compound | inhibition
17 | COc1cccc(-n2ncc3c(N/N=C/c4ccc(C(=O)NCCN(C)C)cc4)ncnc32)c1 | 16.8%
18 | COc1cc(N2CCN(C(C)C)CC2)ccc1Nc1nc(Nc2cccc3ncccc23)c2cc[nH]c2n1 | 1.44%
19 | NS(=O)(=O)c1ccc(N/N=C2\C(=O)Nc3ccc(C(=O)NCc4ccncc4)cc32)cc1 | 33.7%
20 | CCn1c(-c2nonc2N)nc2cncc(C(=O)NCCNC)c21 | 7.71%
21 | COC(=O)Nc1nc2cc(Oc3ccc(NC(=O)Nc4ccccc4)cc3)ccc2[nH]1 | 0.89%
22 | COc1cc(Nc2ncc(-c3ccccc3)o2)cc(OC)c1 | 3.56%
23 | COc1ccc(-c2nn3ncccc3c2-c2ccnc(Nc3ccc(F)c(F)c3)n2)cc1 | 1.84%
24 | COc1c(C(N)=O)cc(-c2ccc(Cl)cc2)cc1-c1ccc(S(N)(=O)=O)cc1 | 1.37%
25 | Nc1ncnc2occ(-c3ccc(NC(=O)Nc4cc(C(F)(F)F)ccc4F)cc3)c12 | 2.95% and 1.13%
26 | CC1=C(C(=O)Nc2ccc3[nH]ncc3c2)C(c2ccc(F)cc2)N=C(c2ccc(C(F)(F)F)nc2)N1 (stereo unspecified) | 2.44%
27 | CN1CCN(Cc2ccc(-c3cc4ncnc(Nc5ccc(OCc6cccc(F)c6)c(Cl)c5)c4s3)o2)CC1 | 3.52% and 3.32%
28 | N#Cc1ccc2c(-c3ccnc(NC4CC4)n3)c(-c3ccc(F)cc3)nn2c1 | 0.11%
29 | CNC(=O)c1ncccc1Nc1nc(Nc2cc3c(cc2OC)CCCN3C(=O)CN(C)C)nc2[nH]ccc12 | 4.01%
30 | Nc1nccc(-c2c(-c3ccc(F)cc3)ncn2C2CCNCC2)n1 | 0.67% and 0.98%
31 | c1cnn2ncc(-c3ccnc(NCCCN4CCOCC4)n3)c2c1 | 2.05%

From ChEMBL document CHEMBL1961873, “Compounds: GSK PKIS; Assays: Nanosyn kinase panel” (2012)
